In PubChem BioAssay (NCATS):
Inconclusive results are not listed. A number with no mark means an inactive call. Calls come from the whole dose curve; as a rule, active = well fitted curve in the direction sought with a large enough effect; inconclusive = small, poorly fitted or top-dose-only effect, or another doubt; inactive = no such curve, though single readings can be large or run the other way.

Biological target: Ferritin light chain (Equus caballus) (UniProt P02791)
Test: qHTS Validation Assay for Identification of Novel General Anesthetics (AID 2323)
Conditions: horse apoferritin, anesthetic-site fluorescent probe displacement; series mostly up to 76.9 µM; activity change, negative = inhibition: at the top concentration
Summary of the method: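 10 uM horse-spleen apoferritin + 1-AMA (50% saturated, PBS); cpd pin-transferred, 10 min RT. Ex 380/Em 535 nm endpoint. Activity normalized between free 1-AMA and 1-AMA/apoferritin; 4-parameter Hill fit of concentration-response.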
% is set by controls: 0 for no effect and ±100 for the full control effect.

Sequence of Ferritin light chain (Equus caballus) (P02791 2-175 limits assumed): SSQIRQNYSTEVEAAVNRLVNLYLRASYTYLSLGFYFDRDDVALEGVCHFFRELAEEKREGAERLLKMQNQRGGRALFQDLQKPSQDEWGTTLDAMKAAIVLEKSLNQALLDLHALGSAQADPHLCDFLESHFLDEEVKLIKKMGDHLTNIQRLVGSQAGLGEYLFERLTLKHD

Q: `CC(C)NCC(O)COc1cccc2ccccc12` (stereo not given) was tested. Which “activity change, negative = inhibition” value did it give?
A: -5.19%

Q: With `COc1ccccc1N1CCN(CCCCNS(=O)(=O)c2cccc3c(N(C)C)cccc23)CC1` as the molecule, how does the “activity change, negative = inhibition” value read?
A: 320%

Q: With `O=C1NC(O)=NC1(c1ccccc1)c1ccccc1` as the molecule, how does the “activity change, negative = inhibition” value read?
A: -5.17%

Q: `O=C(Nc1cccc(C(=O)Nc2ccc(S(=O)(=O)O)c3cc(S(=O)(=O)O)cc(S(=O)(=O)O)c23)c1)Nc1cccc(C(=O)Nc2ccc(S(=O)(=O)O)c3cc(S(=O)(=O)O)cc(S(=O)(=O)O)c23)c1` was tested. Which “activity change, negative = inhibition” value did it give?
A: -9.56%

Q: Which “activity change, negative = inhibition” value does the source give for `COc1cccc(OC)c1OCCNCC1COc2ccccc2O1` (stereo not given) here?
A: -10.6%

Q: With `CN=c1nc(-c2ccccc2)n(-c2ccccc2)s1` as the molecule, how does the “activity change, negative = inhibition” value read?
A: -14.5%

Q: Which “activity change, negative = inhibition” value does the source give for `CC(C)NC[C@H](O)COc1cccc2[nH]ccc12` here?
A: -3.23%

Q: `Cc1ccccc1CNc1ncnc2c1ncn2C1OC(CO)C(O)C1O` (stereo not given) was tested. Which “activity change, negative = inhibition” value did it give?
A: -2.78%

Q: How did the “activity change, negative = inhibition” value turn out when `NC(CCCP(=O)(O)O)C(=O)O` (stereo not given) was run?
A: -4.68%

Q: With `O=c1[nH]c2cc(Cl)c(Cl)cc2[nH]c1=O` as the molecule, how does the “activity change, negative = inhibition” value read?
A: 144%

Q: `Fc1cccc(/C=N/N=C/c2cccc(F)c2)c1` was tested. Which “activity change, negative = inhibition” value did it give?
A: -10.7%

Q: With `O=C(/C=C/c1ccc(O)cc1)c1ccc(O)cc1O` as the molecule, how does the “activity change, negative = inhibition” value read?
A: -5.22%

Q: Which “activity change, negative = inhibition” value does the source give for `COc1ccc(/C=C/C(=O)Nc2ccccc2C(=O)O)cc1OC` here?
A: -7.31%

Q: Which “activity change, negative = inhibition” value does the source give for `CN1CCc2cc(NC(=O)Nc3cccnc3)ccc21` here?
A: -12%

Q: How did the “activity change, negative = inhibition” value turn out when `CN(C)C(N)=NCCC[C@H](N)C(=O)O` was run?
A: -7.37%

Q: With `O=C(O)CCCC[C@@H]1CCSS1` as the molecule, how does the “activity change, negative = inhibition” value read?
A: -5.78%

Q: Which “activity change, negative = inhibition” value does the source give for `O=C(O)/C=C/C(O)c1ccc(Cl)cc1` (stereo not given) here?
A: -3.19%

Q: How did the “activity change, negative = inhibition” value turn out when `CC(C)Cc1ccc([C@H](C)C(=O)O)cc1` was run?
A: -8.72%

Q: `Ic1ccc(N2CCN(Cc3c[nH]c4ncccc34)CC2)cc1` was tested. Which “activity change, negative = inhibition” value did it give?
A: 29.4%

Q: With `CC12C(=O)OC(=O)C1(C)C1CCC2O1` (stereo not given) as the molecule, how does the “activity change, negative = inhibition” value read?
A: -13.8%
